In PubChem BioAssay (EPA / NIEHS):
Calls of active or inactive are those of the source. Rule for the calls: active = hit-call score of the fitted dose curve at least 0.9, where 1 is the maximum; inactive = score below 0.9.

Key:
Conditions in all cases: mRNA level, 48 h; actives raise or lower the signal
[1] = read-out: Intercellular Adhesion Molecule 1 (ICAM1), ICAM1 (gene 3383); experiment: LTEA_HepaRG_ICAM1: Life Technologies and Expression Analysis (LTEA) Assay for Intercellular Adhesion Molecule 1 (ICAM1) using HepaRG (AID 2283507)
Procedure, shortened: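 ICAM1 transcript levels measured by qRT-PCR, normalized to three housekeeping genes (ACTB, GAPDH, POLR2A), after 48 h chemical exposure of HepaRG cells. Duplicate eight-point half-log series from 100 uM in 0.5% DMSO; gain or loss fitted against vehicle.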

[2] = read-out: Insulin-like growth factor-binding protein 1 (IGFBP1), IGFBP1 (gene 3484); experiment: LTEA_HepaRG_IGFBP1: Life Technologies and Expression Analysis (LTEA) Assay for Insulin-like growth factor-binding protein 1 (IGFBP1) using HepaRG (AID 2283508)
Procedure, shortened: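 Read-out is qRT-PCR transcript level normalized to three housekeeping genes, fitted in both directions against 0.5% DMSO. Differentiated HepaRG cells received eight half-log concentrations (top 100 uM) in duplicate for 48 h in serum-free induction medium.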

[3] = read-out: Interleukin 6 Receptor (IL6R), IL6R (gene 3570); experiment: LTEA_HepaRG_IL6R: Life Technologies and Expression Analysis (LTEA) Assay for Interleukin 6 Receptor (IL6R) using HepaRG (AID 2283510)
Procedure, shortened: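 HepaRG, 48 h exposure, 8-pt half-log series, top 100 uM, 0.5% DMSO vehicle, duplicates. Read-out: TaqMan qRT-PCR of IL6R transcript, housekeeping-gene normalized. Gain or loss fitted relative to DMSO baseline.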

[4] = read-out: Potassium channel subfamily K member 1 (KCNK1), KCNK1 (gene 3775); experiment: LTEA_HepaRG_KCNK1: Life Technologies and Expression Analysis (LTEA) Assay for Potassium channel subfamily K member 1 (KCNK1) using HepaRG (AID 2283511)
Procedure, shortened: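 Human HepaRG cultures receive test chemicals for 48 h in 0.5% DMSO, top concentration 100 uM with half-log dilutions. Induction or suppression of KCNK1 mRNA relative to DMSO is derived by bidirectional fitting of qRT-PCR data.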

[5] = read-out: Keratin 19 (KRT19), KRT19 (gene 3880); experiment: LTEA_HepaRG_KRT19: Life Technologies and Expression Analysis (LTEA) Assay for Keratin 19 (KRT19) using HepaRG (AID 2283512)
Procedure, shortened: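 KRT19 transcript measured by TaqMan qRT-PCR, referenced to three housekeeping genes, after HepaRG cells received test chemicals for 48 h. Eight half-log concentrations, top 100 uM, 0.5% DMSO vehicle; increases and decreases both fitted.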

[6] = read-out: JUN Transcription Factor, JUN (gene 3725); experiment: LTEA_HepaRG_JUN: Life Technologies and Expression Analysis (LTEA) Assay for JUN Transcription Factor using HepaRG (AID 2283513)
Procedure, shortened: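 HepaRG, 48 h exposure, 8-pt half-log series top 100 uM, 0.5% DMSO, duplicate. JUN mRNA by qRT-PCR (Fluidigm), housekeeping-normalized (ACTB/GAPDH/POLR2A); bidirectional curve fit vs DMSO baseline.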

[7] = read-out: Lipase C (LIPC), LIPC (gene 3990); experiment: LTEA_HepaRG_LIPC: Life Technologies and Expression Analysis (LTEA) Assay for Lipase C (LIPC) using HepaRG (AID 2283514)
Procedure, shortened: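 In this multiplexed gene-expression screen, human HepaRG cultures received test chemicals for 48 h across eight concentrations with 100 uM highest, in duplicate. Values reflect LIPC mRNA induction or suppression versus DMSO vehicle, from normalized qRT-PCR.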

[8] = read-out: Lipoprotein lipase (LPL), LPL (gene 4023); experiment: LTEA_HepaRG_LPL: Life Technologies and Expression Analysis (LTEA) Assay for Lipoprotein lipase (LPL) using HepaRG (AID 2283515)
Procedure, shortened: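 Concentration-response testing used half-log steps from 100 uM in 0.5% DMSO on human HepaRG cells, 48 h, duplicate wells. Phenobarbital 1 mM served as induction control; LPL mRNA was normalized to ACTB, GAPDH, POLR2A.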

[9] = read-out: MicroRNA 122 (MIR122), gene 406906; experiment: LTEA_HepaRG_MIR122: Life Technologies and Expression Analysis (LTEA) Assay for MicroRNA 122 (MIR122) using HepaRG (AID 2283516); note: the transcript read is the microRNA miR-122
Procedure, shortened: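 qRT-PCR read-out (TaqMan, Fluidigm array), normalized to three housekeeping genes; HepaRG cells dosed 48 h at 8 concentrations up to 100 uM in 0.5% DMSO, duplicate; gain or loss fitted against DMSO baseline.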

[10] = read-out: matrix metalloproteinase-10 (MMP10), MMP10 (gene 4319); experiment: LTEA_HepaRG_MMP10: Life Technologies and Expression Analysis (LTEA) Assay for matrix metalloproteinase-10 (MMP10) using HepaRG (AID 2283517)
Procedure, shortened: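 In differentiated HepaRG cultures kept in 0.5% DMSO, test chemicals act for 48 h over an eight-point range with a top dose of 100 uM. Expression is then quantified by TaqMan RT-PCR against ACTB, GAPDH and POLR2A.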

MYC, MYC (gene 4609) = experiment: LTEA_HepaRG_MYC: Life Technologies and Expression Analysis (LTEA) Assay for MYC using HepaRG (AID 2283518)
Procedure, shortened: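 MYC transcript changes, up or down relative to 0.5% DMSO, from TaqMan qRT-PCR normalized to three housekeeping genes. Human HepaRG cultures received chemicals for 48 h at eight half-log concentrations up to 100 uM, in duplicate.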

[11] = read-out: matrix metalloproteinase-3 (MMP3), MMP3 (gene 4314); experiment: LTEA_HepaRG_MMP3: Life Technologies and Expression Analysis (LTEA) Assay for matrix metalloproteinase-3 (MMP3) using HepaRG (AID 2283519)
Procedure, shortened: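 Human liver HepaRG cultures received chemicals (top concentration 100 uM, 0.5% DMSO) for 48 h in duplicate. MMP3 mRNA induction or loss was then assessed via TaqMan qRT-PCR with housekeeping-gene normalisation.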

[12] = read-out: Paternally Expressed 10 (PEG10), PEG10 (gene 23089); experiment: LTEA_HepaRG_PEG10: Life Technologies and Expression Analysis (LTEA) Assay for Paternally Expressed 10 (PEG10) using HepaRG (AID 2283520);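 for AC50: PEG10 transcript by qRT-PCR normalised to ACTB GAPDH and POLR2A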
Procedure, shortened: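 qRT-PCR read-out: PEG10 mRNA normalised to three housekeeping genes, fitted bidirectionally against 0.5% DMSO vehicle. HepaRG cells received test chemicals for 48 h in serum-free induction medium, 8 points, top 100 uM, half-log steps.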

[13] = read-out: Protein phosphatase 2A (PPP2R4), PTPA (gene 5524); experiment: LTEA_HepaRG_PPP2R4: Life Technologies and Expression Analysis (LTEA) Assay for Protein phosphatase 2A (PPP2R4) using HepaRG (AID 2283522)
Procedure, shortened: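 HepaRG, 48 h exposure, 8-pt half-log series from 100 uM, 0.5% DMSO vehicle, duplicates. Readout: PPP2R4 mRNA, Fluidigm qRT-PCR, housekeeping-normalized. Bidirectional curve fit vs DMSO baseline.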

[14] = read-out: Phosphatase and tensin (PTEN), PTEN (gene 5728); experiment: LTEA_HepaRG_PTEN: Life Technologies and Expression Analysis (LTEA) Assay for Phosphatase and tensin (PTEN) using HepaRG (AID 2283523)
Procedure, shortened: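 Expression of PTEN is quantified in the human liver line HepaRG following two days of dosing (top concentration 100 uM, half-log dilutions, 0.5% DMSO). Values derive from bidirectional curve fitting relative to DMSO controls.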

[15] = read-out: solute carrier (SLC22A1), SLC22A1 (gene 6580); experiment: LTEA_HepaRG_SLC22A1: Life Technologies and Expression Analysis (LTEA) Assay for solute carrier (SLC22A1) using HepaRG (AID 2283524);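 for AC50: differentiated human HepaRG liver cells in serum-free induction medium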
Procedure, shortened: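 Transcript induction or suppression of SLC22A1 in human HepaRG cultures is scored after 48 h chemical treatment, with DMSO (0.5%) as baseline for bidirectional fitting. Concentrations span eight half-log points topping at 100 uM.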

[16] = read-out: Pyruvate Dehydrogenase Kinase 4 (PDK4), PDK4 (gene 5166); experiment: LTEA_HepaRG_PDK4: Life Technologies and Expression Analysis (LTEA) Assay for Pyruvate Dehydrogenase Kinase 4 (PDK4) using HepaRG (AID 2283525)
Procedure, shortened: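 Eight-point, half-log concentration series (max 100 uM, 0.5% DMSO) applied to differentiated HepaRG cells for 48 h in duplicate. Endpoint: PDK4 mRNA induction or repression by qRT-PCR against DMSO baseline.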

[17] = read-out: NAD(P)H dehydrogenase [quinone] 1 (NQO1), NQO1 (gene 1728); experiment: LTEA_HepaRG_NQO1: Life Technologies and Expression Analysis (LTEA) Assay for NAD(P)H dehydrogenase [quinone] 1 (NQO1) using HepaRG (AID 2283526)
Procedure, shortened: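 qRT-PCR read-out (Fluidigm TaqMan), normalized to three housekeeping genes, after 48 h chemical exposure of HepaRG cells. Concentrations: eight points, top 100 uM, half-log steps, 0.5% DMSO vehicle. Gain or loss of signal fitted relative to DMSO.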

[18] = read-out: Nuclear factor NF-kappa-B p105 subunit (Homo sapiens) (UniProt P19838); experiment: LTEA_HepaRG_NFKB1: Life Technologies and Expression Analysis (LTEA) Assay for Nuclear Factor Kappa B Subunit 1 (NFKB1) using HepaRG (AID 2283521);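 note: differentiated human HepaRG liver cells in serum-free induction medium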
Procedure, shortened: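 NFKB1 transcript was measured by TaqMan qRT-PCR on Fluidigm arrays, normalised to three housekeeping genes and fitted in both directions against 0.5% DMSO. HepaRG cells were dosed in duplicate for 48 h in serum-free induction medium, eight half-log steps from 100 uM.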

Chain of Nuclear factor NF-kappa-B p105 subunit (Homo sapiens) (P19838 whole entry, looked up): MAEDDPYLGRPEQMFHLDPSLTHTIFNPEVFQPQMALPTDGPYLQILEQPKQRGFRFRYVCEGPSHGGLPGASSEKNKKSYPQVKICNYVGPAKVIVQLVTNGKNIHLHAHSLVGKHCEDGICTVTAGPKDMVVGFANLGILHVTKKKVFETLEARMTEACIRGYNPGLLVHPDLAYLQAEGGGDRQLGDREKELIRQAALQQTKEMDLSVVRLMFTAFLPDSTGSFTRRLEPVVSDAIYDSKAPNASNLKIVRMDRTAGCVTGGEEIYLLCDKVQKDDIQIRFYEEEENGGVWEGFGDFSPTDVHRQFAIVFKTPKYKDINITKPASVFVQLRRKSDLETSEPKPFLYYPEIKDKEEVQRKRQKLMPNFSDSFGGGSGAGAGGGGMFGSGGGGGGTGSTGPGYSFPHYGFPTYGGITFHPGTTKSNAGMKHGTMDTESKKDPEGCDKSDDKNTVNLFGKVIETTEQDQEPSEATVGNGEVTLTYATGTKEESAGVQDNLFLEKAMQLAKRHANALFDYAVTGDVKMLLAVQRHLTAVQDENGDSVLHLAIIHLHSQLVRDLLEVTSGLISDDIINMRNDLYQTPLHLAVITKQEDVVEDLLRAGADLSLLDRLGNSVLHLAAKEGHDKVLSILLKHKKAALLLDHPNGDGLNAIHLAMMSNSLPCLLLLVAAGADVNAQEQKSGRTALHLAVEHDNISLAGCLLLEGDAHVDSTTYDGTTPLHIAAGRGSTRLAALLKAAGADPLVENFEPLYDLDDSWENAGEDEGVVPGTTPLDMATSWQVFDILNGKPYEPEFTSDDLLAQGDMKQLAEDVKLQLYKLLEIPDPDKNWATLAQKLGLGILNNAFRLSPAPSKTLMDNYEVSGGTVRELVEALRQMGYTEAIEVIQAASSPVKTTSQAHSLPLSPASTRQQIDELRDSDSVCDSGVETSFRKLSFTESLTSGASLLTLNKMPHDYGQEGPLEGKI

Clc1ccc(C(Cl)(Cl)Cl)cc1
outcome [1]: inactive
outcome [2]: inactive
outcome [3]: inactive
outcome [4]: inactive
outcome [5]: inactive
outcome [6]: inactive
outcome [7]: inactive
outcome [8]: inactive
outcome [9]: inactive
outcome [10]: inactive
outcome (MYC, MYC (gene 4609)): inactive
outcome [11]: inactive
outcome [12]: inactive
outcome [13]: inactive
outcome [14]: inactive
outcome [15]: inactive
outcome [16]: inactive

CCOCCOC(C)=O
outcome [1]: inactive
outcome [2]: inactive
outcome [3]: inactive
outcome [4]: inactive
outcome [5]: inactive
outcome [6]: inactive
outcome [7]: inactive
outcome [8]: inactive
outcome [9]: inactive
outcome [10]: inactive
outcome (MYC, MYC (gene 4609)): inactive
outcome [11]: inactive
outcome [12]: inactive
outcome [13]: inactive
outcome [14]: inactive
outcome [15]: inactive
outcome [16]: inactive
outcome [17]: inactive

O=C(O)C(F)(F)C(F)(F)C(F)(F)C(F)(F)C(F)(F)C(F)(F)C(F)(F)C(F)(F)F
AC50 [1]: 78.7 µM (active)
AC50 [2]: 86.1 µM (active)
outcome [3]: inactive
AC50 [4]: 76 µM (active)
AC50 [5]: 66.6 µM (active)
AC50 [6]: 68.2 µM (active)
AC50 [7]: 94.5 µM (active)
AC50 [8]: 79.5 µM (active)
AC50 [9]: 74.4 µM (active)
AC50 [10]: 76.9 µM (active)
AC50 (MYC, MYC (gene 4609)): 78.7 µM (active)
outcome [11]: inactive
outcome [12]: inactive
outcome [13]: inactive
outcome [14]: inactive
AC50 [15]: 86.1 µM (active)
AC50 [16]: 32.8 µM (active)

CCC(C)(c1ccc(O)cc1)c1ccc(O)cc1
outcome [1]: inactive
outcome [2]: inactive
outcome [3]: inactive
outcome [4]: inactive
outcome [5]: inactive
outcome [6]: inactive
outcome [7]: inactive
outcome [8]: inactive
outcome [9]: inactive
outcome [10]: inactive
outcome (MYC, MYC (gene 4609)): inactive
outcome [11]: inactive
AC50 [12]: 80.3 µM (active)
outcome [18]: inactive
outcome [13]: inactive
outcome [14]: inactive
outcome [15]: inactive
outcome [16]: inactive
outcome [17]: inactive

CCOP(=S)(OCC)SCSC(C)(C)C
outcome [1]: inactive
outcome [2]: inactive
outcome [3]: inactive
outcome [4]: inactive
outcome [5]: inactive
outcome [6]: inactive
outcome [7]: inactive
outcome [8]: inactive
outcome [9]: inactive
outcome [10]: inactive
outcome (MYC, MYC (gene 4609)): inactive
outcome [11]: inactive
AC50 [12]: 50 µM (active)
outcome [13]: inactive
outcome [14]: inactive
outcome [15]: inactive
AC50 [16]: 18 µM (active)
outcome [17]: inactive

CCCCCCCCOC(=O)c1ccccc1C(=O)OCCCCCCCC
outcome [1]: inactive
outcome [2]: inactive
outcome [3]: inactive
outcome [4]: inactive
outcome [5]: inactive
outcome [6]: inactive
outcome [7]: inactive
outcome [8]: inactive
outcome [9]: inactive
outcome [10]: inactive
outcome (MYC, MYC (gene 4609)): inactive
outcome [11]: inactive
outcome [12]: inactive
outcome [18]: inactive
outcome [13]: inactive
outcome [14]: inactive
outcome [15]: inactive
outcome [16]: inactive

CC1=C2C[C@H]3[C@@H](CC=C4C[C@@H](O)CC[C@@]43C)[C@@H]2CC[C@]12O[C@@H]1C[C@H](C)CN[C@H]1[C@H]2C
outcome [1]: inactive
outcome [2]: inactive
outcome [3]: inactive
outcome [4]: inactive
outcome [5]: inactive
outcome [6]: inactive
outcome [7]: inactive
outcome [8]: inactive
outcome [9]: inactive
outcome [10]: inactive
outcome (MYC, MYC (gene 4609)): inactive
outcome [11]: inactive
outcome [12]: inactive
outcome [13]: inactive
outcome [14]: inactive
outcome [15]: inactive
outcome [16]: inactive
outcome [17]: inactive
